PP5 primary: PP5 (human) phosphatase inhibition. purified PP5c, OMFP substrate fluorescence. AID 1987. P53041. inhibition, % at 6.7 µM. hit rate 0.18% among 320,000;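 active means inhibition above the campaign's mean inhibition across all tested compounds plus 3 SD, cut at about 9.5% in these data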;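 further: 0% = DMSO only and 100% = 100 µM cantharidin control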
proKLK7 act: activators of human kallikrein-7 zymogen; activation, % at 7 µM; purified proKLK7, EDANS-DABCYL substrate fluorescence; 100% is mature enzyme control, 0% vehicle; AID 652039; hit rate 0.9% among 370,000;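 active means activation above the mean of all tested compounds plus 3 SD, computed per campaign excluding outliers beyond control limits, cut at about 13% in these data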
PP1 counter: blocks human PP1-alpha phosphatase, a PP5 counter-screen; P62136; purified PP1alpha, OMFP fluorescence; inhibition, % at 6.7 µM; hit rate 0.9% among 320,000; AID 2235;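 active means inhibition above the mean inhibition of all tested compounds plus 3 SD, computed separately for each screening campaign, cut at about 15% in these data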
Rev-erbA mod: Rev-erb alpha (human) modulation; Rev-erbα–FITC-DNA binding, fluorescence polarization, 90 min; activity, % at 10 µM; hit rate 0.79% among 370,000; AID 1259318;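 active means activity above about 14%, limit read from the data; passing the limit was not always enough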;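 further: 0% = DMSO wells with 35 nM protein and 100% = DMSO wells with 750 nM protein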
PG9 binder: binds the HIV-1 gp120 antibody PG9; TR-FRET gp120-PG9 antibody binding; inhibition, % at 6.7 µM; hit rate 0.43% among 360,000; AID 624416; in the data active means inhibition above about 8.5%
JMJD2C inh: human JMJD2C demethylase inhibition | hit rate 0.069% among 330,000 | GST-JMJD2C(1-420) H3K9me3 demethylation, DELFIA europium | inhibition, % at 2.35 µM;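 active means more than half of a compound's replicate wells show inhibition beyond 50%, single wells judged on their own value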;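 further: signal counts dimethyl H3K9 product captured on neutravidin plate; 0% = median of DMSO wells and 100% = 0.3 times that DMSO median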
Target sequence (Q9H3R0 1-420 limits assumed): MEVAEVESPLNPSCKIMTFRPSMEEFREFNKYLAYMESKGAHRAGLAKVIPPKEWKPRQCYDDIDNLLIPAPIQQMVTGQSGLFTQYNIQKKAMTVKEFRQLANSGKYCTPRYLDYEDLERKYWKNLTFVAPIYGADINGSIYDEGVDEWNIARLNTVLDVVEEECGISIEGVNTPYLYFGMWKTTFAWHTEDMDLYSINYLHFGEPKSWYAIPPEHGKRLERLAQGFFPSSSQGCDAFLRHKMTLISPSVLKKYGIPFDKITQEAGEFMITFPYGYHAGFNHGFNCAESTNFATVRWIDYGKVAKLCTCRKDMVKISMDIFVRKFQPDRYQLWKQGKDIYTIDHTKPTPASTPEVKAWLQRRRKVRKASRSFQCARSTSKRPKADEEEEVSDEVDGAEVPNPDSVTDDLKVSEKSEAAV
PG9 bind confirm: PG9 antibody binding, confirmed; shares compounds with PG9 binder; TR-FRET PG9 antibody binding, biochemical; inhibition, % at 6.7 µM; hit rate 90% among 1,500; in the data active means inhibition above about 9%
PGV04 counter: binds control antibody PGV04 in PG9 binder counter-screen; shares compounds with PG9 binder; TR-FRET PGV04 antibody-gp120 binding, biochemical; inhibition, % at 6.7 µM; hit rate 95% among 1,500; in the data active means inhibition above about 9.5%
PG9 binder DR: small molecules binding HIV-1 gp120 antibody PG9 | shares compounds with PG9 binder | TR-FRET PG9 antibody-gp120 binding inhibition | IC50, µM | 95 tested, under 10 active; in the data active means IC50 below about 10 µM
PGV04 binding DR: binds control antibody PGV04 in PG9 counter-screen | hit rate 20% among 95 | TR-FRET binding to control antibody PGV04 | IC50, µM | shares compounds with PG9 binder
PG126 binding DR: binds control antibody PG126 in PG9 counter-screen; IC50, µM; AID 651939; TR-FRET binding to antibody PG126, counterscreen; shares compounds with PG9 binder; hit rate 20% among 95
Active calls of the source: *. The list is not random: actives were taken first. Their share in the collection is about 2.8%. Unless noted, no stated cut-off is given here; in the data, active means IC50 below about 9 µM; inactive means the rest.

CC(C)(C)C(=O)Cn1c(=O)n(-c2ccc(F)cc2F)c(=O)c2sccc21 was read as PP5 primary -1, proKLK7 act 0, PP1 counter -1, Rev-erbA mod -2, PG9 binder 12*, JMJD2C inh 0, PG9 bind confirm 5 and PGV04 counter 7.
Cc1ccc(-c2c3c([nH]c(=S)c2C#N)CCCC3)o1 was read as PP5 primary -2, proKLK7 act -1, PP1 counter 5, Rev-erbA mod -11, PG9 binder 16*, JMJD2C inh 16, PG9 bind confirm 8.7*, PGV04 counter 8, PG9 binder DR >67, PGV04 binding DR >67 and PG126 binding DR >67.
For N/C(=N\c1nc(CSc2nc3ccccc3s2)cc(=O)[nH]1)Nc1ccc(F)cc1 the results were PP5 primary 2, proKLK7 act 0, PP1 counter 6, Rev-erbA mod 7, PG9 binder 9.3*, JMJD2C inh 6, PG9 bind confirm 27* and PGV04 counter 40*.
For COc1ccc(NC(=O)C2C3C=CC(O3)C2C(=O)O)cc1 (stereo not drawn) the results were PP5 primary 7, proKLK7 act -1, PP1 counter -1, Rev-erbA mod 11, PG9 binder -2 and JMJD2C inh 9.
For O=c1[nH]c2ccc(Cl)cc2c(O)c1Cc1ccccc1 the results were PP5 primary 0, proKLK7 act 3, PP1 counter -3, Rev-erbA mod 4, PG9 binder 9.0*, JMJD2C inh -3, PG9 bind confirm 11* and PGV04 counter 14*.
For CCc1cc(=O)oc2c3c(cc(OCC(=O)NCc4ccco4)c12)OC(C)(C)CC3 the results were PP5 primary 3, PP1 counter -1 and JMJD2C inh -2.
Screening COC(=O)c1ccc(N2C(=O)CC(N3CCOCC3)C2=O)cc1 (stereo not drawn) returned PP5 primary 3, proKLK7 act 1, PP1 counter -4, Rev-erbA mod 8, PG9 binder 13*, JMJD2C inh -8, PG9 bind confirm 7 and PGV04 counter 9.3*.
Cc1c(C(=O)Nc2nccs2)oc2ccc(F)cc12 was read as PP5 primary -1, proKLK7 act 0, PP1 counter 0, Rev-erbA mod 0, PG9 binder 1 and JMJD2C inh -1.
Screening CC1(C)Oc2ccc(C(=O)NCCCN3CCCC3)cc2NC1=O returned proKLK7 act 0 and Rev-erbA mod -10.
`CCOc1cccc2cc(C(=O)NCc3ccc(OC)cc3)c(=N)oc12` gave PP5 primary 2, proKLK7 act -1, PP1 counter 1, Rev-erbA mod -2, PG9 binder 13*, JMJD2C inh 9, PG9 bind confirm 5 and PGV04 counter 6.
For CCCCOc1ccc(C(=O)NC2CCCCN(Cc3ccc(C)cc3)C2=O)cc1 (stereo not drawn) the results were proKLK7 act 0 and Rev-erbA mod 1.
Cc1cc2ccccc2n1CCNC(=O)C1CCCCC1 was read as PP5 primary 0, proKLK7 act 1, PP1 counter 1, Rev-erbA mod 4, PG9 binder 11*, JMJD2C inh -28, PG9 bind confirm 8, PGV04 counter 8, PG9 binder DR inactive, PGV04 binding DR inactive and PG126 binding DR inactive.
For CC(=O)Nc1ccc(-c2cc(-c3ccccc3)nc(-c3ccccc3)n2)cc1 the results were PP5 primary -2, proKLK7 act -2, PP1 counter 0, Rev-erbA mod 13, PG9 binder 0 and JMJD2C inh -16.
`COc1ccc(OC)c2c1sc(=NC(=O)c1cccc(N3C(=O)CCC3=O)c1)n2C` gave PP5 primary 6, proKLK7 act 0, PP1 counter 1, Rev-erbA mod 23, PG9 binder 52*, JMJD2C inh -12, PG9 bind confirm 65* and PGV04 counter 82*.
COc1cccc(CNC(=O)C2CCC(CNS(=O)(=O)c3cccc4cccnc34)CC2)c1OC (stereo not drawn) was read as proKLK7 act 0 and Rev-erbA mod 2.
For CC(=O)N1c2ccccc2C(C)=NCC1C(=O)NC1CCCCC1 (stereo not drawn) the results were proKLK7 act 0 and Rev-erbA mod 0.
`Cc1cnc(NC(=O)CCCSc2nc3ccccc3s2)s1` gave PP5 primary 3, proKLK7 act 0, PP1 counter 1, Rev-erbA mod 7, PG9 binder 13*, JMJD2C inh -10, PG9 bind confirm 18* and PGV04 counter 25*.
Screening Cc1cccc(N(Cc2cc3ccc(C)cc3[nH]c2=O)S(=O)(=O)c2ccccc2)c1 returned PP5 primary 2, proKLK7 act 1, PP1 counter 10, Rev-erbA mod 21, PG9 binder -1 and JMJD2C inh 9.
For O=C1C(=O)N(CCN2CCOCC2)C(c2cccc(Cl)c2)/C1=C(\O)c1ccc2c(c1)OCCO2 (stereo not drawn) the results were PP5 primary 0, proKLK7 act 0, PP1 counter 0, Rev-erbA mod -1, PG9 binder 32*, JMJD2C inh -5, PG9 bind confirm 36* and PGV04 counter 42*.
Screening COc1cc(NC(=O)c2ccc(Cl)cc2Cl)ccc1-c1cc2ccccc2oc1=O returned PP5 primary 3, proKLK7 act -6, PP1 counter 4, Rev-erbA mod -4, PG9 binder 12*, JMJD2C inh -7, PG9 bind confirm 23* and PGV04 counter 33*.
Screening O=C(Nc1ccc(F)cc1)c1ccc(COc2ccccc2)cc1 returned PP5 primary -1, proKLK7 act 0, PP1 counter -1, Rev-erbA mod 0, PG9 binder 9.6*, JMJD2C inh -2, PG9 bind confirm 46* and PGV04 counter 56*.
COc1cccc(C2/C(=C(\O)c3ccc4c(c3)OCCO4)C(=O)C(=O)N2Cc2cccnc2)c1 (stereo not drawn) was read as PP5 primary 0, proKLK7 act 0, PP1 counter -1, Rev-erbA mod -3, PG9 binder 23*, JMJD2C inh -29, PG9 bind confirm 30* and PGV04 counter 35*.
`C[C@]12c3[nH]c4ccccc4c3CCN1C(=O)C(CC(=O)NCCCn1ccnc1)C[C@@H]2C(=O)N1CCOCC1` (stereo partly drawn) gave proKLK7 act 0, Rev-erbA mod -4, PG9 binder 15*, JMJD2C inh 5, PG9 bind confirm 6 and PGV04 counter 9.3*.

Screens from PubChem.
